The source of these data is PubChem BioAssay AID651692 (Broad Institute, 2012).

Measured potencies and affinities stand elsewhere. Activity calls are given as the source filed them.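 How the source made its calls: active means fitted half-maximal concentration for loss of cell signal no higher than twice the top valid tested concentration; inconclusive means flat curve at 30 to 70% inhibition, or poor fit; inactive means flat within 30%, signal rise, or potency above limit.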

The assay can be described thus: MDA-MB-231 cell growth inhibition, dose response, cytotoxicity control for RAD54 inhibitor project, CellTiter-Glo luminescence, cherry-pick (AID 651692).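 Further: more negative values mean stronger loss of viable cell signal.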

On to `COc1ccc(-c2nn(C)c3sc(C(=O)NCCN(C)C)cc23)cc1OC`, for which the outcome was inactive.

Turning to `CCN1CCN(c2nn3c(=O)c4ccccc4nc3c3ccccc23)CC1`, the outcome was inactive.

On to `COc1cccc2sc3ccc(NCCC4CCCN4C)cc3c(=O)c12` (stereo unspecified), for which the result was inactive.

With `CCCCN(C)CCNC(=O)c1cc2c(-c3cccc(OC)c3)nn(C)c2s1`, the molecule was classed as inactive.

As for `CN(C)CCCN(C(=O)c1ccco1)c1nc(-c2ccc(Cl)cc2)cs1`, the outcome was inactive.

With `COc1ccc(CCn2c(=N)c(C(=O)NCCN3CCOCC3)cc3c(=O)n4cccc(C)c4nc32)cc1OC`, the result was inactive.

As for `O=C(CN1CCCCC1)n1c2ccccc2c2ccccc21`, the molecule was called inactive.

For the molecule `CCN(CC)CCCNC(=O)c1cc2c(-c3cccc(OC)c3)nn(C)c2s1`, the molecule was classed as inactive.

`CN(C)CCNC(=O)c1cccc(-c2cnc3c(NC=O)cc(-c4ccc(F)cc4)cn23)c1`: the outcome was inactive.

For the molecule `Cc1ccc(S(=O)(=O)CCSc2ccc(C(F)(F)F)cn2)cc1`, the molecule was called inactive.

With `CCOC(=O)c1c(NC(=O)c2ccc(S(=O)(=O)N3CCOCC3)cc2)sc2c1CCN(C)C2`, the molecule was classed as inactive.

Consider `COc1cccc(-c2nc(N3CCN(Cc4ccccc4)CC3)c3ccccc3n2)c1O`, for which the molecule was classed as inactive.

Regarding `Cc1cc(N2CCN(C)CC2)nc2ccc(NC(=S)NCCCN3CCc4ccccc4C3)cc12`, the call was inactive.

Take `COc1cccc(-c2cnc3c(NC(C)=O)cc(-c4cccc(C(=O)NCCN(C)C)c4)cn23)c1`: the molecule was called inactive.

As for `O=C(COc1ccc2c(c1)oc(=O)c1ccccc12)NCCCN1CCOCC1`, the molecule was classed as inactive.

As for `CCN(CC)CCNc1nc2cc(OC)c(OC)cc2c2nc(-c3ccccc3)nn12`, the call was inactive.
